Bioassay records: PubChem BioAssay, National Center for Advancing Translational Sciences (NCATS)
Hits are enriched below; roughly 1.1% of the tested compounds scored in any of these assays.
12-LOX inh: ALOX12 (human) lipoxygenase inhibition. P18054. purified 12hLO, xylenol orange hydroperoxide absorbance. Potency, µM (series often up to 108 µM), for the others: top-dose activity change, negative = inhibition, hits mostly inhibitors. actives 1.1% (n = 580,000). AID 1671190; note: % is set by controls: 0 for no effect and ±100 for the full control effect
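Purified human 12hLO at 150 nM in 25 mM Hepes, 0.01% Triton X-100, pH 7.0, preincubated 15 min at room temperature with compound. Reaction started with 40 uM arachidonic acid, 30 min at room temperature. Hydroperoxide measured by Fe-xylenol orange, 573/405 nm absorbance ratio.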
PTAP TSG101 blk: blocks PTAP/TSG101 interaction to inhibit HIV-1 budding. Q99816. Fluorescence polarization, FITC-PTAP peptide / Tsg101 binding. Potency, µM (highest dose often 115 µM), without a hit: at the top dose activity change, negative = inhibition, hits mostly inhibitors. 340,000 tested, under 10 active. AID 493005; active = well fitted inhibition curve with a large enough effect in the main read-out, with a control signal flat, not every such curve was filed as active; inconclusive = small, poorly fitted or top-dose-only effect, or effect the other way, or a change in a side signal; inactive = no such curve, though single readings can be large or run the other way; note: % of control where 0% means no effect
Target sequence (Q99816 whole entry, looked up): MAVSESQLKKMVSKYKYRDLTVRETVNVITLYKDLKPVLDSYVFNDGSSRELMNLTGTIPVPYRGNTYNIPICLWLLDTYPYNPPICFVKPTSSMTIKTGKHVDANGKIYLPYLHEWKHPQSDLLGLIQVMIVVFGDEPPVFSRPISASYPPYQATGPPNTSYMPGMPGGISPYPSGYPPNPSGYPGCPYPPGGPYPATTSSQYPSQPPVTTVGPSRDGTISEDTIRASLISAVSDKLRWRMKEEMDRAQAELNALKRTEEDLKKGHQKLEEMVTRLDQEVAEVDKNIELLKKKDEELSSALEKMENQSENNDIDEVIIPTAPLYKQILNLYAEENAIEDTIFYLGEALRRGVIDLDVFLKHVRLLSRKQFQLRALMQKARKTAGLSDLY
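FP read-out: FITC-PTAP peptide, 50 nM final, binding Tsg101 binding domain, 10 uM final; 20 min, r.t.; 10 mM HEPES pH 7.5, 0.15 M NaCl, 0.01% Tween 20, 3 mM EDTA, 0.1 mM TCEP.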
USP2a block: inhibitors of human ubiquitin-specific protease USP2a; O75604; USP2 core, Ub-CHOP2 coupled fluorogenic reporter, 485/531; Potency, µM (top dose mostly 38.3 µM), for inactives: at the highest dose activity change, negative = inhibition, most hits filed as inhibitors; actives 0.01% (n = 330,000); AID 463254;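 note: plate controls were DMSO wells for no effect and full inhibition by NEM control for full effect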
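Cell-free coupled assay: 10nM USP2 core preincubated 30min RT with compound in Tris-HCl pH 8.0/CaCl2/CHAPS buffer, then 25nM Ub-CHOP2 and 25nM reporter substrate; fluorescence (Ex 485/Em 531) read after 60min RT, normalized to NEM inhibition, concentration-response curves fitted.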
Eya2 inh: inhibitors of human Eya2 phosphatase activity. recombinant Eya2, OMFP fluorescence dephosphorylation (OMFP is methylfluorescein phosphate). Potency, µM (highest dose often 76.9 µM), for the others: at the highest dose activity, negative = inhibition, usual class: inhibitors. actives 0.006% (n = 330,000). AID 488837; note: % is set by controls: 0 for no effect and ±100 for the full control effect
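Eya2 protein (added as 0.2 uM solution) was preincubated with compound for 10 min at ambient temperature in 50 mM HEPES pH 7.5, 50 mM NaCl, 5 uM MgCl2, 0.05% BSA, 1 mM DTT. OMFP (added at 50 uM) then reacted 10 min; fluorescence read at 485/525 nm.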
An asterisk follows results filed as active; ? = inconclusive; . = no result given; [ ] = another dose, or the depositor's remark. Unless noted, calls come from the whole dose curve; as a rule, active = well fitted curve in the direction sought with a large enough effect; inconclusive = small, poorly fitted or top-dose-only effect, or another doubt; inactive = no such curve, though single readings can be large; an effect the other way counts as inactive or inconclusive. Potency is the fitted concentration of half-maximal effect.

SMILES | 12-LOX inh | PTAP TSG101 blk | USP2a block | Eya2 inh
COc1ccc(Br)cc1CN1CCN(C(=O)c2ccco2)CC1 | 0.5µM* | -5% | 0% | 3%
CNC(=O)N1CCC2(CC1)CN(C(C)=O)CC2COC (stereo unspecified) | 10% | . | . | .
N#Cc1c(SCC(=O)NCCc2ccccc2)nc(N2CCOCC2)c2c1CCCC2 | -20% | . | . | .
COc1cccc(OCC(O)CN2CCC(Cc3ccccc3)CC2)c1 (stereo unspecified) | 0% | 0% | 5% | -12%
CC(=O)c1cccc(NC(=O)N2C[C@H](c3nc(-c4ccncc4)no3)[C@@H](C)C2)c1 | 4% | . | . | .
COc1cc(/C=C/C(=O)C2C(=O)C=C(C)OC2=O)cc(Cl)c1OC(F)F (stereo unspecified) | 14µM* | . | . | .
CC(C)(C)c1ccc(C(=O)NC(=S)Nc2nc3c(s2)CCCC3)cc1 | 45µM* | -7% | 3% | -12%
COc1ccc(Br)cc1C1CC(=O)N2CN(C)CSC2=C1C#N (stereo unspecified) | 28µM* | -6% | -1% | 21%
COc1ccc(-n2ncc3c(NCC(C)C)ncnc32)cc1 | 6.3µM* | -1% | 2% | -5%
O=C(O)/C=C/c1ccc(-c2cccc(C(F)(F)F)c2)o1 | -29% | -2% | 2% | 7%
C[C@@H](NC(=O)Nc1ccccc1)c1onc(-c2ccc(F)cc2)c1C(=O)O | 63µM* | . | . | .
Cc1nn(-c2ccc(C(F)(F)F)cc2)c(C)c1[C@@H]1C=C[C@@H](NC(=O)Nc2cccc(C#N)c2)C1 | 3% | . | . | .
COc1ccccc1NC(=O)CSc1nc2c(c(=O)[nH]1)CN(Cc1ccc3c(c1)OCO3)CC2 | 4% | . | . | .
COc1cccc(-c2nc(SCc3cc(=O)n4c5c(sc4n3)CCCC5)n[nH]2)c1 | 10% | . | . | .
C[N+](CCOCc1ccccc1)(CCOCc1ccccc1)CCOCc1ccccc1 | 18µM* | . | . | .
O=c1[nH]c(Nc2ccccc2)cc2ccccc12 | ? | -11% | 6% | ?
Cc1ccsc1C(=O)N1CCC1(C)C(=O)NS(=O)(=O)c1cccc(F)c1 (stereo unspecified) | -9% | . | . | .
COc1ccccc1C1/C(=C(/O)c2ccccc2)C(=O)C(=O)N1CCO (stereo unspecified) | ? | -1% | 4% | 9%
O=c1cc(-c2ccncc2)oc2c(-c3ccccc3Oc3ccccc3)nccc12 | 32µM* | . | . | .
O=[N+]([O-])c1ccc(Cl)cc1CN1CCCCCC1 | 5µM* | -4% | 0% | -6%
O=C(COc1ccc(Cl)cc1Cl)NNC(=S)NCc1ccco1 | 45µM* | -7% | -5% | 4%
Cc1ccc(-n2c(-c3nn(C)c(C)c3Cl)n[nH]c2=S)cc1 | 32µM* | -4% | 3% | 9%
Brc1ccc2nc(-c3ccco3)c(Cc3ccccc3)n2c1 | 14µM* | . | . | .
COCCn1cc(C(=O)NC2CCCc3c2[nH]c2c(Cl)cccc32)c2ccccc2c1=O (stereo unspecified) | 24% | . | . | .
C#CCNC(=O)C[C@@H]1c2nc(NC(=O)c3ccc(C(C)(C)C)cc3)sc2C[C@@H]2[C@](C)(CO)[C@H](O)CC[C@]21C | -25% | . | . | .
SMILES | 12-LOX inh | PTAP TSG101 blk | USP2a block | Eya2 inh
COc1ccc(CN2C(=O)C(n3c(C)ccc3C)c3cc(OC(F)(F)F)ccc32)cc1 (stereo unspecified) | 40µM* | . | . | .
CCCCCC(=O)CC | 5%[176 µM] | . | . | .
CCCc1ccc(C(=O)COC(=O)c2ccc3ccccc3c2)cc1 | -1% | . | . | .
CC(=O)NN1C(=O)c2ccccc2NC1c1ccccc1O (stereo unspecified) | 30% | -3% | 5% | ?
COc1ccc2c(c1)C1NC(=S)NC(C)(O2)C1C(=O)Nc1ccc(C)cc1C (stereo unspecified) | ? | 0% | 3% | 6%
Fc1ccc(-[n+]2nc(Nc3ccccc3)sc2-c2ccc(OCc3ccccc3)cc2)cc1 | 40µM* | . | 0% | -8%
Cc1ccc(NC(=O)C2CCCC2)c(Br)c1 | 0% | 1% | . | .
CC(=O)N1CCC(NC[C@@H]2C=C(C)[C@H](Cc3nc4ccccc4[nH]3)C[C@H]2C(C)C)CC1 | 77%[176 µM] | . | . | .
OCc1ccc(CN2C[C@H](O)C[C@H]2c2nc(-c3ccc(F)cc3)no2)o1 | 25µM* | . | . | .
CCOC(=O)c1ccc(N2NC(=O)/C(=C/c3ccc(OC(=O)c4ccco4)c(OC)c3)C2=O)cc1 | 22µM* | . | -1% | 3%
CC[C@]12c3[nH]c4ccc(Cl)cc4c3CCN1C(=O)[C@@H](CC(=O)NCC13CC4CC(CC(C4)C1)C3)C[C@@H]2C(=O)N1CCN(C(=O)C2CC2)CC1 | 40µM* | -1% | -6% | -10%
CCn1c2ccccc2c2cc(CN3CCN(C(=O)c4ccco4)CC3)ccc21 | 0.56µM* | -4% | -7% | -12%
COc1ccccc1/C=C/C(=O)NC(=S)NC(C)C | 25µM* | -4% | -6% | 1%
O=C(O)C/C(=C/c1ccc(Br)cc1)c1nc2ccccc2s1 | 32µM* | . | . | .
O=C(Sc1ccc(Cl)cc1)c1ccccn1 | 2.8µM* | 1% | . | .
CCC(=O)c1ccccc1OCCCN1CCC(Cc2ccccc2)CC1 | 6.3µM* | -2% | 1% | -4%
Cn1c(=O)c2cc(NC(=S)NC3CCCCC3)ccc2n1C/C=C/c1ccccc1 | 40µM* | . | . | .
Cc1ccc(C)n1C1C(=O)N(Cc2ccc(C(F)(F)F)cc2)c2ccc(F)cc21 (stereo unspecified) | 25µM* | . | . | .
CCCn1nc([N+](=O)[O-])c(C(C#N)c2nc3ccccc3o2)c(Cl)c1=O (stereo unspecified) | 40µM* | -4% | -8% | -10%
Cc1cc(NC(=O)c2cc(-c3ccc[nH]3)n[nH]2)ccc1F | -16% | . | . | .
O=c1[nH]c(-c2ccccc2)cs1 | -14% | -1% | 3% | 0%
Cc1cccc(NC(=O)c2n[nH]nc2Nc2ccc(Cl)cc2)c1C | 10% | . | . | .
CC(c1cc2ccccc2o1)N(C)Cc1nc(-c2ccc(F)cc2)no1 (stereo unspecified) | -1% | . | . | .
Cc1ccccc1Oc1nc2ccccn2c(=O)c1/C=C(\C#N)c1nc2ccccc2[nH]1 | -1% | . | . | .
Cc1cccc(C)c1NC(=O)Cn1cc(S(=O)(=O)Cc2ccc(F)cc2)c2ccccc21 | 50µM* | . | . | .
SMILES | 12-LOX inh | PTAP TSG101 blk | USP2a block | Eya2 inh
O=C(O)c1cccc(Nc2nc3ccccc3nc2NS(=O)(=O)c2ccc(Br)cc2)c1 | 13µM* | . | . | .
COc1cc(C2CC(=O)N3CN(c4cccc(C)c4)CSC3=C2C#N)ccc1O (stereo unspecified) | 2µM* | . | . | .
O=C1NCc2ccccc2CC12CCCCN2Cc1ccc(Cl)s1 (stereo unspecified) | 12%[6.33 µM] | . | . | .
Cc1nn(CC(=O)N(Cc2ccccc2)C2CC2)c(=O)c2ccccc12 | -17% | . | . | .
COc1ccc(C(CC(=O)N2CCCCC2)c2c(OC)cc(OC)c3c(-c4ccccc4)cc(=O)oc23)cc1 (stereo unspecified) | 40µM* | -7% | 2% | -17%
CCCOC(=S)N/C(=N\S(=O)(=O)c1ccccc1)c1ccccc1 | 35µM* | -4% | 1% | -17%
COc1ccc2c(c1)NC(c1cc(Cl)cc(Cl)c1O)c1cccn1-2 (stereo unspecified) | 32µM* | 16% | 2% | 10%
CSc1ccccc1NC(=O)CN(C)Cc1ccc(Br)cc1 | -2% | 0% | -1% | -1%
CC(C)N1C(=O)S/C(=C\c2ccc(-c3ccc(Cl)c(C(=O)O)c3)o2)C1=O | ? | -7% | 2% | 1%
N[C@H](C(=O)O)[C@H](OCc1ccccc1)C(=O)O | 10% | . | . | .
